The record followed here is PubChem BioAssay AID463173 (ICCB-Longwood Screening Facility, Harvard Medical School, 2010).

Each structure is given as a SMILES string. The campaign covered roughly 52,000 compounds. About 1,700 (3.3%) were called active. This is one part of a sample in which actives are shown more often than they occur. A number with no mark means an inactive call. No stated cut-off is given here; in the data, active means survival mostly below about 52% (no sharp cut-off); inactive means mostly above about 56%.

This test deals with Wild type. Description: growth inhibition of S. aureus wild type versus tarO mutant, primary screen, teichoic acid synthesis inhibitors, RN4220, OD600 (AID 463173). The following applies: S. aureus RN4220 wild type/DeltatarO growth, OD600, 18 h, stronger effect = lower value, screened at 18.75 µg/mL (by protocol).
In the case of `Cc1cccc(Cn2nc(C)n3c(cc4cc(C)ccc43)c2=O)c1`, the survival is 79%.

Take `CC1CCN(C(=O)Cn2cc(SCC(=O)NCc3ccc(F)cc3)c3ccccc32)CC1`: the survival is 89%.

Turning to `C=CCc1cccc2cc(-c3nc4ccc(C(=O)O)cc4[nH]3)c(=O)oc12`, the survival is 83%.

Regarding `COc1ccc(CCNC(=O)CCSCc2ccccc2Cl)cc1OC`, the survival was 88%.

As to `COc1ccc(S(=O)(=O)N(C)Cc2nc(-c3cccc(C)c3)no2)cc1`, the survival is 74%.

`O=C(Nc1ccc(OC(F)(F)F)cc1)NC1COc2ccccc2C1` (stereo not given): the survival was -3% (active).

With `CC(=O)c1cccc(NC(=O)CCn2nc(C)c(S(=O)(=O)N3CCCCC3)c2C)c1`, the survival is 159%.

`O=S(=O)(c1ccc(Cl)cc1)c1nc(-c2cccs2)oc1N1CCCCC1`: the survival is 45%.

For `O=C(Cn1ncn2c(cc3sccc32)c1=O)NCCc1ccccc1`, the survival is 85%.

For the compound `CCc1c(CN2CCN(c3ccccc3F)CC2)csc1C`, the survival is 52%.

In the case of `Cc1cccc(OCC(=O)OCc2cc(=O)n3nc(C4CCCCC4)sc3n2)c1`, the survival was 100%.

Regarding `CCc1cccc(CC)c1N(COC)C(=O)Cn1c(CC)nc2ccccc21`, the survival was 74%.

With `COc1ccccc1Nc1nc2c(S(=O)(=O)c3ccc(C(C)C)cc3)nnn2c2ccsc12`, the survival is 116%.

`CCCCCCSc1ncc(C#N)c(N)n1`: the survival is 119%.

Take `CSc1nc(Nc2cccc(C)c2)c(C#N)c(-c2ccccc2)n1`: the survival was 104%.

For `Cc1ccc(-n2ncc(C(=O)NCc3cccs3)c2C2CCN(C(=O)OC(C)(C)C)CC2)cc1C`, the survival is 90%.

With `COC(=O)c1scc(-c2ccccc2)c1S(=O)(=O)Nc1cccc(C)c1C`, the survival was 100%.

`Cc1ccc(NC(=O)c2c(NC(=O)c3ccccc3)sc3c2CCC3)cc1`: the survival is 79%.

For `Cc1ccc(CSc2nc3ccncc3n2Cc2nc(-c3ccccc3C)oc2C)cc1`, the survival is 0% (active).

With `Cc1ccc(NC(=O)Nc2ccc3nc(N4CCN(C)CC4)cc(C)c3c2)cc1C`, the survival was 73%.

In the case of `COc1cc(C(=O)OCc2cc(=O)n3ccsc3n2)cc(OC)c1OC`, the survival is -4% (active).

`Cc1cccc(N2CCCC2=Nc2ccc(Br)cc2C#N)c1`: the survival was 116%.

For `CCOC(=O)c1cnc2ccccc2c1NCCc1ccc(OC)c(OC)c1`, the survival was 53%.

In the case of `Cc1cccc(OCc2nc(CC(=O)Nc3ccc(Cl)cc3)cs2)c1`, the survival is 92%.

For `COc1cccc(/C=N/n2c(N)nc3ccccc32)c1OC`, the survival is 103%.
